{"source": "ChEMBL document CHEMBL4513216", "about": "“Probing the Open Global Health Chemical Diversity Library for Multistage-Active Starting Points for Next-Generation Antimalarials” (ACS Infect Dis, 2020)", "note": "About 2,700 (4%) of roughly 68,000 compounds showed an effect of 50% or more. The sample as a whole holds a higher share of strong results than the screen did."}
{"system": "Plasmodium berghei", "assay": "Screen against P. berghei liver stage (PbLuc), transformed with Luciferase, at 2uM", "assay_type": "functional, HepG2", "settings": "tested at 2 uM", "units": {"INHIBITION": "%"}}
{"molecule": "O=C(CCCc1nnc(-c2ccccc2)o1)N1CCN(C2CC2)CC1", "INHIBITION": 21.64}
{"molecule": "NC(=O)c1ccccc1-n1cc(-c2cccc(C(=O)O)c2)cn1", "INHIBITION": 0.51}
{"molecule": "CCOCc1nnc(NCc2ccsc2)o1", "INHIBITION": -19.14}
{"molecule": "Cc1ccc(CNC(=O)CN2C=Nc3ccccc3S2(=O)=O)s1", "INHIBITION": 3.86}
{"molecule": "Fc1ccccc1-c1nnn(CCCc2nn[nH]n2)n1", "INHIBITION": -1.29}
{"molecule": "CCN1CCN(C(=O)c2nc(C)n(-c3ccccc3Cl)n2)CC1", "INHIBITION": -18.67}
{"molecule": "CN(Cc1ncnn1C)c1ccnc(Cc2ccccc2)n1", "INHIBITION": 26.49}
{"molecule": "CC(C)N(C)Cc1cn2c(n1)CN(C(=O)Cc1ccccc1)CC2", "INHIBITION": -47.56}
{"molecule": "Cc1nc(C)c(C(=O)N2CCc3c(C)cccc32)o1", "INHIBITION": 43.28}
{"molecule": "Clc1ccccc1C1CN(CCc2ccncc2)CCO1", "note": "(centres undefined)", "INHIBITION": -35.92}
{"molecule": "Cc1cnn(CCNC(C)C(=O)Nc2ccc(Cl)cn2)c1", "note": "(centres undefined)", "INHIBITION": 67.44}
{"molecule": "COc1ccc(Cl)cc1S(=O)(=O)N(C)CC(=O)Nc1cccnc1", "INHIBITION": -66.51}
{"molecule": "Cc1nsc(C(=O)NCCc2cccs2)n1", "INHIBITION": 55.25}
{"molecule": "COCCNC(=O)Cn1c(-c2cccc(F)c2)nc(C)c(CCO)c1=O", "INHIBITION": -4.75}
{"molecule": "COCC(=O)N1CCC(c2csc(NC(C)=O)n2)CC1", "INHIBITION": -2.2}
{"molecule": "Cc1ccc(NC2CCN(C(=O)CN(C)C3CC3)CC2)nn1", "INHIBITION": 21.31}
{"molecule": "CCc1nnc(Nc2cc(C)nc(C3CCN(c4ncccn4)C3)n2)s1", "note": "(centres undefined)", "INHIBITION": -10.89}
{"molecule": "Cn1c(N)nnc1SCc1c(F)cccc1Br", "INHIBITION": -3.53}
{"molecule": "O=C1CC[C@H]2[C@H](CCN2C(=O)N2CCCC2)N1Cc1ccncc1", "INHIBITION": -61.95}
{"molecule": "c1nc(N2CCCC2)ncc1CN1CCCC(CN2CCCCC2)C1", "note": "(centres undefined)", "INHIBITION": 52.45}
{"molecule": "CC(C)NC(=O)[C@@H]1C[C@H]2OCC[C@H]2N(Cc2ccc3ccccc3n2)C1", "INHIBITION": 9.69}
{"molecule": "Cc1ccc(-c2nc(CN3CCn4c(C)nnc4C3)cs2)o1", "INHIBITION": 42.58}
{"molecule": "CN(c1ccc(CNC(=O)c2c[nH]c(=O)c(Cl)c2)cc1)C1CCCCC1", "INHIBITION": -20.64}
{"molecule": "CCc1nnc2n1CCN(Cc1csc(-c3ccc(C)o3)n1)C2", "INHIBITION": 58.49}
{"molecule": "CN1CCN(C(=O)c2ccc(=O)n(C)c2)c2ccccc21", "INHIBITION": 51.19}
{"molecule": "CCS(=O)(=O)N1CCC2(CC1)CN(C(=O)N(C)C)Cc1ccccc12", "INHIBITION": 6.79}
{"molecule": "CCN1CC2(CCN(CC3CCCO3)CC2)OC1=O", "note": "(centres undefined)", "INHIBITION": 6.85}
{"molecule": "O=C(c1ccc(F)cc1)N1CCC2(CCCN2CC2CC2)CC1", "INHIBITION": -38.96}
{"molecule": "CN(C)CCCNC(=O)c1ccnc(OCc2ccccc2)c1", "INHIBITION": 52.85}
